Screening results (PubChem BioAssay)
ULK1 primary: human ULK1 kinase inhibition, primary screen; O75385; AlphaScreen Atg13 phosphorylation by ULK1, luminescence; inhibition, % at 5.96 µM; 30,000 compounds, 1.9% hits; AID 1259251; in the data active = inhibition above about 43%;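 also: 0% = median of compound wells and 100% = no enzyme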
Target sequence (O75385 whole entry, looked up): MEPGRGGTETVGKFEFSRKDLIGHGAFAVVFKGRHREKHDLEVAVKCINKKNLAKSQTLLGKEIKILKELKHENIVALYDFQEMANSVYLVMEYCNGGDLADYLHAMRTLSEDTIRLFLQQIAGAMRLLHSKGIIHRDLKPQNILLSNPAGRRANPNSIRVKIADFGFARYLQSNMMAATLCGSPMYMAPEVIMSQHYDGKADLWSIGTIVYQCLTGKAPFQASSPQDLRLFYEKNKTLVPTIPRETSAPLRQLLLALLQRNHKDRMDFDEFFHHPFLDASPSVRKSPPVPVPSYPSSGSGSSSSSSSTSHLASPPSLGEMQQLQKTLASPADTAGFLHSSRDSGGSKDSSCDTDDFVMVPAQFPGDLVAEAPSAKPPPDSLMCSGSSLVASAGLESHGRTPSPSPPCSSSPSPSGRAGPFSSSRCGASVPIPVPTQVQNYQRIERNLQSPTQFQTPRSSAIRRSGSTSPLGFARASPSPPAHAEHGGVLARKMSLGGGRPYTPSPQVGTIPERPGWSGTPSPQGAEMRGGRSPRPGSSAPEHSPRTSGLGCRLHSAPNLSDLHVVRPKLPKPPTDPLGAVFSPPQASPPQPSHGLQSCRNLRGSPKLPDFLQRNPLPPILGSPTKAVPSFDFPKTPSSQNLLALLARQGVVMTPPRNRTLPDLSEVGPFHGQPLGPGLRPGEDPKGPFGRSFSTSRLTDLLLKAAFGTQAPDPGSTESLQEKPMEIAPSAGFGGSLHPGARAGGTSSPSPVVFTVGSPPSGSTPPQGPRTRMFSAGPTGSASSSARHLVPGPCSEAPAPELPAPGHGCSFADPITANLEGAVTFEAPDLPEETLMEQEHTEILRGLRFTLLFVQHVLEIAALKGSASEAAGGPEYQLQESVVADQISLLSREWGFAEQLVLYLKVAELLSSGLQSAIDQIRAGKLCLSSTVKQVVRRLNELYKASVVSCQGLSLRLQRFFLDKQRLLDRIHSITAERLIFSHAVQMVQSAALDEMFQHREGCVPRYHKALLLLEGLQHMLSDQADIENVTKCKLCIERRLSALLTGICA
ASK1 primary: human ASK1 kinase inhibition, primary screen. 22,000 compounds, 0.99% hits. AID 1159602. inhibition, % at 7.44 µM. Q99683. AlphaScreen MKK6 phosphorylation by ASK1, luminescence; in the data active = inhibition above about 35%;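 also: 0% = median of compound wells and 100% = no enzyme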
Numbers without * were called inactive; x = no result given; ! = a repeat was not active. In the library only some 2.5% were active in any assay of this set; here they are far more common.

SMILES | ULK1 primary | ASK1 primary
O=C(NC1CCN(Cc2ccccc2)CC1)c1ccc2nc(N3CCOCC3)sc2c1 | 1.1 | -5.2
O=C(NCc1ccccc1)c1cncc(-c2ccc(C(=O)NC3CC3)cc2)c1 | -2.3 | -11.5
N[C@@H]1CC[C@H](C(=O)Nc2ccc3cnccc3c2)C1 | 7.7 | -2.3
CC(=O)Nc1cc(-c2ccnc(N)n2)ccc1NC(=O)COc1cccc(C)c1 | 10.8 | 0.8
CC(C)n1cnc2c(Nc3ccc(N4CCOCC4)cc3)nc(Nc3ccc4ncccc4c3)nc21 | 29.3 | 12.1
Cn1c(Nc2nc(NCCO)c3ncn(CCN4CCCC4=O)c3n2)nc2ccccc21 | 73.4* | 1.7
O=C1/C(=C\c2cccs2)N2CCC1CC2 | 10.2 | x
COc1cc(Nc2nc(N3CCc4ccccc4C3)nc3c2ncn3C2CCCCC2)cc(OC)c1OC | -1.4 | 20.8
O=C(NCc1cccc(C(F)(F)F)c1)C1CCN(c2ccc(Cl)nn2)CC1 | 2.5 | -8.6
CC(C)(C)Cc1nnc(NC(=O)C(C)(C)C)s1 | -0.2 | x
CC(=O)Nc1ccc(Nc2nc(Nc3cnccn3)nc3c2ncn3C(C)C)cc1 | 61.3* | 7.8
O=C(Nc1ccc(Nc2nccc(-c3ccc4nc(C5CC5)[nH]c(=O)c4c3)n2)cc1)N1CCCC1 | 58.8* | -44.2
O=C1CCCN1CCCNc1cc(Nc2ccncc2)ncn1 | 12.3 | 2.5
O=C(c1cccc(Nc2ccc3[nH]ncc3c2)n1)N1CCOCC1 | 47.7* | -1.4
N#Cc1c(N)sc(=S)c2c1CCN(Cc1ccccc1)C2 | 75.4* | x
CNC(=O)c1ccccc1Nc1cc(Nc2ccc(N3CCOCC3)cc2)ncc1C(N)=O | 85.5* | -11.7
COC(=O)c1ccc2c(c1)CC(c1nc3ccc(-c4ccnc(N)n4)cc3[nH]1)CO2 (configuration not stated) | 0.9 | 19.8
COc1cc2nc(Nc3ccc4ncccc4c3)nc(Nc3ccc(N4CCOCC4)cc3)c2cc1OC | 2.2 | 9.7
Fc1cc(-c2nc(Nc3cccc(Cn4cccn4)c3)ncc2F)cc(N2CCOCC2)c1 | 20.9 | 12.0
c1cc(-n2cnc3c(Nc4ccc(N5CCOCC5)cc4)nc(NCCN4CCOCC4)nc32)cs1 | 28.8 | -2.1
CCN(CC)c1nc(NCc2ccccc2)nc(N2CCc3ccccc3C2)n1 | -3.0 | -9.3
O=Cc1ccc(O)c(O)c1O | 88.6* | x
COc1cc2nc(Oc3ccccc3)nc(Nc3ccc(N4CCOCC4)cc3)c2cc1OC | -14.7 | 2.2
COc1ccc(-c2cncc(-c3cc(Nc4ccccc4)nc(C)n3)c2)cc1 | 0.4 | x
Cc1ccc(-c2ncn(-c3ccc(Nc4ncc(F)c(-c5cnn(C)c5)n4)cc3)n2)cn1 | -0.7 | 17.7
SMILES | ULK1 primary | ASK1 primary
c1cc(-n2cnc3c(Nc4ccc5c(c4)OCO5)nc(NCCN4CCOCC4)nc32)cs1 | 25.0 | 26.2
COc1cc2nc(Nc3ccc(-n4ccnc4)cc3)nc(Nc3ccc(N4CCOCC4)cc3)c2cc1OC | -1.6 | 17.4
CC(=O)Nc1ccc(Nc2nc(-c3ccc(C(N)=O)cc3)nc3c2ncn3C(C)C)cc1 | 74.9* | 5.7
NC(=O)c1ccc(-c2nc(Nc3ccc(N4CCOCC4)cc3)c3ncn(C4CCCCC4)c3n2)cc1 | 44.2* | -0.2
CC(=O)Nc1ccc(NC(=O)C2CCN(c3ccc(NCc4cccnc4)nn3)CC2)cc1 | 16.1 | 7.9
Nc1nccc(-c2ccc3nc(C4COc5ccccc5C4)[nH]c(=O)c3c2)n1 (configuration not stated) | -0.7 | 14.5
CC(C)n1cnc2c(NCc3nc4ccccc4[nH]3)nc(Nc3ccc4ncccc4c3)nc21 | 45.1* | 2.0
COc1cc(NC(=O)c2cccc(-c3csc4ccccc34)n2)cc(OC)c1OC | -3.8 | 7.1
O=C(c1cc(Nc2ccc3[nH]ncc3c2)ccn1)N1CCOCC1 | -3.0 | -1.9
CCCNc1ccnc(Nc2ccc(C(F)(F)F)cc2)n1 | -7.0 | 0.4
CC(C)n1cnc2c(NCc3nc4ccccc4[nH]3)nc(Nc3ccccn3)nc21 | 25.3 | 1.3
CCCNc1cc(C)nc(N2CCN(Cc3ccc4c(c3)OCO4)CC2)n1 | 11.3 | 11.4
CN(C)c1cccc(Nc2ccc(-n3cc(CC(=O)Nc4ccccc4)c4ccccc43)nn2)c1 | 14.9 | 21.7
CC(C)n1cnc2c(N)nc(Nc3ccccc3)nc21 | 18.4 | 2.7
O=C(Nc1ccc2[nH]ncc2c1)C1CCN(C(=O)Nc2ccc(-c3ccccc3)cc2)C1 (configuration not stated) | -10.1 | -3.1
Nc1nc(Nc2ccc(C(F)(F)F)cc2)cc(Nc2ccc3c(c2)OCO3)n1 | 5.5 | 0.2
COc1ccc(-c2ncc(C)c(Nc3ccc(N4CCOCC4)cc3)n2)cn1 | 2.1 | -0.4
CC(C)N(C(=O)Cc1csc(NC(=O)Nc2ccccc2)n1)C(C)C | -3.9 | x
COc1cc2nc(Nc3ccncc3)nc(Nc3ccc(N4CCOCC4)cc3)c2cc1OC | -4.3 | 42.2*
Cc1ccc(-c2cccc3cnc(NC4CCN(C(=O)N5CCCC5)C4)nc23)cn1 (configuration not stated) | 25.7 | 12.9
CNC(=O)c1ccccc1Nc1cc(Nc2ccc(N3CCOCC3)cc2OC)ncc1C | 18.4 | -2.9
O=C(Nc1cnn(-c2cccc(CNc3ccc(N4CCOCC4)cc3)c2)c1)Nc1ccccc1Cl | 49.4* | 24.6
Nc1n[nH]c2ccc(-n3cc(C(=O)NCC(O)c4ccc(Cl)cc4)nn3)cc12 (configuration not stated) | 13.2 | -15.8
COc1cc2nc(Nc3nc4ccccc4n3C)nc(Nc3ccc4c(c3)OCO4)c2cc1OC | -0.9 | -5.5
CC(C)n1cnc2c(Nc3ccccc3)nc(Nc3ccc4ncccc4c3)nc21 | 51.7* | -0.4
SMILES | ULK1 primary | ASK1 primary
O=C(Cc1cn(-c2ccc(Nc3ccc4ncccc4c3)nn2)c2ccccc12)Nc1ccc(N2CCOCC2)cc1 | 17.8 | 24.1
CC(C)c1cc(C(C)C)c(CC(=O)NS(=O)(=O)Oc2c(C(C)C)cccc2C(C)C)c(C(C)C)c1 | 85.2* | x
CCN(CC)C(=O)C1CCCN(c2ncc(C(=O)Nc3ccc(Oc4ccccc4)cc3)s2)C1 (configuration not stated) | -4.7 | 4.2
Cc1cc(NCCc2ccc(O)cc2)nc(Nc2cnccn2)n1 | -13.4 | 5.2
Cn1nccc1Nc1ccc(-n2cc(CC(=O)Nc3ccc(N4CCOCC4)cc3)c3ccccc32)nn1 | 49.0* | -7.4
Cc1cccc(NC(=O)CSc2ncc(-c3ccccc3)n2C)c1 | 6.0 | x
Cc1nn(C)c(C)c1-c1cncc(C(=O)Nc2ccccc2)c1 | 4.6 | -5.2
CC(C)n1cnc2c(Nc3ccc(N4CCOCC4)cc3)nc(Nc3ccccc3)nc21 | 55.7* | 14.6
CCCNC(=O)c1cccc(-c2ccc(OC)cc2)c1 | 3.0 | 0.6
O=C(Nc1ccc(N2CCOCC2)cc1)c1ccnc(NCCN2CCOCC2)c1 | 47.1* | -18.4
CNS(=O)(=O)c1ccccc1Nc1cc(Nc2ccc(N3CCCC3=O)cc2)ncc1C(F)(F)F | 50.1* | -6.4
O=C(Nc1ccc(N2CCOCC2)cc1)c1cnc(N2CCN(c3ccccn3)CC2)s1 | -6.3 | 0.5
Cc1cc(-c2ccc(N=Nc3c(S(=O)(=O)O)cc4cc(S(=O)(=O)O)cc(N)c4c3O)c(C)c2)ccc1N=Nc1c(S(=O)(=O)O)cc2cc(S(=O)(=O)O)cc(N)c2c1O | 80.9* | x
CC(C)n1c(N2CCC(N3CCOCC3)CC2)nc2c(NC3CCN(Cc4ccccc4)CC3)ncnc21 | 1.1 | -21.7
CC(=O)c1cccc(-c2nc(Nc3ccccc3)c3ncn(C(C)C)c3n2)c1 | 46.2* | -16.2
